PubChem BioAssay AID504332 (National Center for Advancing Translational Sciences (NCATS), 2011)
Values joined by “and” are separate entries in the source; they are usually repeats but may differ in a detail not shown here. Equal entries are not always repeated. Screen size: about 350,000 compounds; about 31,000 (8.9%) were called active. A call without a number means that no potency is given here. Roughly 15% stayed inconclusive and do not appear here. The sample holds actives, similar compounds and a random draw of the others, so the mix is not that of the screen. Calls follow the shape of the dose curve; as a rule, active = well fitted inhibition curve with a large enough effect; inconclusive = small, poorly fitted or top-dose-only effect; inactive = no such curve, though single readings can be large or run the other way. Some structures have more than one record in an assay (separate samples or runs), and their calls can disagree.

target: Histone-lysine N-methyltransferase EHMT2 (Homo sapiens) (UniProt Q96KQ7); assay: qHTS Assay for Inhibitors of Histone Lysine Methyltransferase G9a; details: G9a H3K9 monomethylation, AlphaScreen, 2 h; series mostly up to 59 µM; also: nearly all actives have a fitted effect of over 75% in size
How it was run: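 G9a (20 nM) was preincubated 15 min with compound, then reacted 2 h at room temperature with 500 nM biotin-H3K9 peptide and 20 µM SAM. Monomethyl-H3K9 detected by AlphaScreen using anti-H3K9me1 antibody.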
Potency is read from the fitted curve at half-maximal effect.

Chain of Histone-lysine N-methyltransferase EHMT2 (Homo sapiens) (Q96KQ7 913-1193 limits assumed): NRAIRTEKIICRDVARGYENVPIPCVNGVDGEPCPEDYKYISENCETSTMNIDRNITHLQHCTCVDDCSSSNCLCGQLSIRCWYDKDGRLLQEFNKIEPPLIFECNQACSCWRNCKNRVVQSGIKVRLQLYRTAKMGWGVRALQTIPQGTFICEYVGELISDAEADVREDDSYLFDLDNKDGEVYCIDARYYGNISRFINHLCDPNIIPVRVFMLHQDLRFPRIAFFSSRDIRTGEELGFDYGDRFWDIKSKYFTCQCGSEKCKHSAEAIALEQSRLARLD

Row | SMILES | Potency | activity, negative = inhibition
1 | Brc1ccccc1/C=N/Nc1nc2ccccc2o1 |  | 2.92% [at 102 µM] (inactive)
2 | O=C(CCNC(=O)c1ccccc1Cl)NCc1ccco1 |  | 4% [at 12.7 µM] (inactive)
3 | Cc1ccc(-n2c(=O)c3cccnc3n2CC(=O)NCc2ccc(F)cc2)cc1C | inactive | 
4 | CCNC(=O)CC1C(=O)N(c2ccc(F)cc2)C(=O)N1Cc1ccc(C)cc1 (stereo not given) | inactive | 
5 | O=C(c1cccs1)N1CCN(Cc2ccc3c(c2)OCO3)CC1 | 56.2 µM (active) | 
6 | COc1cccc(N2CC(NC(=O)/C=C\c3ccccc3)CC2=O)c1 (stereo not given) | inactive | 
7 | Cc1cccc(COc2ccccc2/C=N/Nc2ccc([N+](=O)[O-])cc2)c1 | 2.51 µM (active) | 
8 | COc1ccc(CCNC(=O)CCC(=O)NC2CCCCC2)cc1OC | inactive | 
9 | COc1ccc(/C=C/C(=O)c2ccc(OC)cc2O)cc1 | inactive | 
10 | CCCCN(CC)CCCNC(=O)c1nn(C)c2c1CSc1ccccc1-2 | inactive | 
11 | Cc1cc(-c2ccccc2)n2nc(-c3ccccc3)cc2n1 | inactive | 
12 | COc1cccc(N2C(=O)CN(Cc3ccccc3)C2=S)c1 | inactive | 
13 | C=CCn1c(COc2ccccc2)nnc1SCC(=O)NCC(=O)OCC | inactive | 
14 | CC1=C(C(=O)OCc2ccccc2)C(c2ccco2)n2ncnc2N1 (stereo not given) |  | -34% [at 102 µM] (inactive)
15 | COc1ccc(OC)c(-n2c(=S)[nH]c3cc(C(=O)N4CCCCC4)ccc3c2=O)c1 | inactive | 
16 | Cc1ccc(S(=O)(=O)N2CCCCC2)cc1NC(=O)c1cccnc1 | inactive | 
17 | CN1CCN(c2ccc(S(=O)(=O)N3CCCCC3)cc2NC(=O)Cc2ccccc2F)CC1 | inactive | 
18 | Cc1cc(C)cc(NC(=O)COc2coc(CN3CCN(c4ccccc4)CC3)cc2=O)c1 | inactive | 
19 | O=C(CCC(=O)c1cccs1)NC1CCCCCC1 | inactive | 
20 | O=C(CSc1nnc(Nc2ccccc2F)s1)NC1CCCC1 | 8.91 µM (active) | 
21 | CCn1c(C(=O)Nc2cc(Cl)ccc2C)cc2sc(Cl)cc21 | inactive | 
22 | CCn1c(-c2ccncc2)n[nH]c1=S | inactive | 
23 | CCOC(=O)Cc1csc(NC(=O)Nc2ccccc2)n1 | inactive | 
24 | O=C(Nc1ccc(O)c(-c2nc3ccccc3o2)c1)c1ccc(-c2cccc(Cl)c2)o1 | inactive | 

Row | SMILES | Potency | activity, negative = inhibition
25 | O=C(CC(=O)N/N=C\c1ccc(F)cc1)NCCc1ccccc1 |  | 2.67% [at 0.501 µM] (inactive)
26 | O=C(CN1CCCCCC1)Nc1ccc(Br)cc1Br | inactive | 
27 | Cc1ccc(-c2cc(=O)c3ccc(Cl)cc3[nH]2)cc1 | inactive | 
28 | OCC[C@H]1C[C@@H](O)[C@H](O)[C@]2(OCCCc3ccccc32)O1 |  | -3% [at 12.7 µM] (inactive)
29 | Cc1c(Cl)cccc1NC(=S)NCc1ccc2c(c1)OCO2 | inactive | 
30 | CCC(=O)Nc1nc(C)c(C(=O)Nc2cccc(Cl)c2)s1 | inactive | 
31 | Cc1ccccc1NC(=O)Cc1nc(COC(=O)c2cccnc2Cl)cs1 | inactive | 
32 | COc1cccc(C2CC(c3cccs3)=NN2C(=O)CSC2=NCCS2)c1OC (stereo not given) |  | -1.42% [at 102 µM] (inactive)
33 | Cc1cccc(C(=O)NCCCN(C)CCCNC(=O)c2cccc(C)c2)c1 | inactive | 
34 | Cc1ccc(C(=O)C[n+]2cc(-c3ccccc3)n3c2CCCCC3)cc1 | inactive and 50.1 µM (active) | 
35 | O=C(CC1SC(=Nc2ccccc2)N(Cc2ccccn2)C1=O)Nc1cccc(Cl)c1 (stereo not given) | 8.91 µM (active) | 
36 | Cc1ccc(NC(=O)COC(=O)CCc2nc3ccccc3n2-c2ccccc2)c(C)c1 | inactive | 
37 | CSCCC(NC(=O)c1ccco1)C(=O)Nc1cc(C)ccn1 (stereo not given) | inactive | 
38 | CCCCc1ccc(NC(=O)CN2C(=O)NC(Cc3ccccc3)C2=O)cc1 (stereo not given) | inactive | 
39 | Nc1cc(N)nc(SCC(=O)Nc2cccc(S(=O)(=O)N3CCCCC3)c2)n1 | inactive | 
40 | O=C(Nc1ncccc1O)c1ccc(S(=O)(=O)N2CCCC2)cc1 |  | 6.98% [at 12.7 µM] (inactive)
41 | COCCCn1c(CCC(=O)O)ccc1-c1ccc(F)cc1 | 11.2 µM (active) | 
42 | CNC(=S)N/N=C/c1ccc(N2CCOCC2)s1 | 28.2 µM (active) | 
43 | COc1cc(-c2noc(-c3ccc(N4CCCC4)c([N+](=O)[O-])c3)n2)cc(OC)c1OC | inactive | 
44 | Cc1nnc(NC(=O)Nc2ccc(Cl)c(Cl)c2)s1 | inactive | 
45 | COc1ccc(OC)c(NC(=O)CCN2CCC(C)CC2)c1 | inactive | 
46 | O=C(COC(=O)CCc1ccc(S(=O)(=O)N2CCOCC2)cc1)Nc1cccc(Cl)c1 |  | 3.71% [at 102 µM] (inactive)
47 | COc1ccc(CCNC(=S)N2CCN(S(=O)(=O)c3ccc(Cl)cc3)CC2)cc1 | inactive | 
48 | CCn1c(SCC(=O)Nc2ccc(S(=O)(=O)Nc3onc(C)c3C)cc2)nnc1-c1ccccc1 | inactive | 

Row | SMILES | Potency | activity, negative = inhibition
49 | Cc1ccc(S(=O)(=O)n2nc(-c3ccc(Cl)cc3)nc2NCc2ccccc2)cc1 | inactive | 
50 | COc1cccc(NC(=O)Nc2ccc3c(c2)N(C)C(=O)c2ccccc2S3)c1 | inactive | 
51 | COc1cc(C(=O)NCC(=O)N2CC=C(c3ccccc3)CC2)cc(OC)c1OC | inactive | 
52 | COc1ccccc1C(=O)NCCC(=O)NN1C(=O)NC2(CCCCC2)C1=O | 50.1 µM (active) | 
53 | COc1ccc(NC(=O)C(=O)NCc2ccco2)cc1 | inactive | 
54 | O=S(=O)(c1ccc(Br)cc1)N1CCC(c2nc3ccccc3[nH]2)CC1 | 70.8 µM (active) | 
55 | Cc1ccc(NC(=O)C(Cc2ccccc2)NS(=O)(=O)c2ccc3c(c2)oc(=O)n3C)cc1C (stereo not given) | inactive | 
56 | COc1ccc(OC)c(-n2c(-c3ccn[nH]3)n[nH]c2=S)c1 | 14.1 µM (active) | 
57 | COc1ccc(OCC(=O)Nc2cc(C)c(Cl)cc2OC)c([N+](=O)[O-])c1 | inactive | 
58 | CC(=O)N1c2ccccc2N(Cc2ccc([N+](=O)[O-])cc2)C(=O)C1(C)C | inactive | 
59 | CCCNC(=O)CCc1c(C)nc2c(c(C)nn2-c2ccccc2)c1C | inactive | 
60 | Nc1ccc2nc3c(=O)[nH]c(=S)[nH]c3nc2c1 | 10 µM (active) | 
61 | O=C(c1cc(-c2ccc(O)cc2)on1)N1CCOCC1 | inactive | 
62 | COc1ccc(N2CC(C(=O)NCCS(=O)(=O)N3CCN(c4ccccc4)CC3)CC2=O)cc1 (stereo not given) | inactive | 
63 | Cc1cccc(C2c3[nH]c4ccccc4c3CCN2C(=O)c2cc(-c3cccn3C)n[nH]2)n1 (stereo not given) | 28.2 µM (active) | 
64 | CC(=O)c1sc(N/N=C\c2ccc(C)cc2)nc1C | inactive | 
65 | Cc1ccc(CNS(=O)(=O)CCNC(=O)c2ccccc2)cc1 | inactive | 
66 | Cn1c(N)cc(-c2ccc(F)cc2)c(C#N)c1=O | inactive | 
67 | Cc1ccc(OCCCC(=O)Nc2ccc3c(c2)OCCO3)cc1 | inactive | 
68 | CCCC(=O)N1CCN(c2nnc(-c3ccc(C)cc3)c3ccccc23)CC1 | inactive | 
69 | COc1ccc(/C=C2\SC(=O)N(CCC(=O)NCCCn3ccnc3)C2=O)cc1 | inactive | 
70 | Cc1cccc(-n2c(N)c(C(=O)N3CCN(C)CC3)sc2=S)c1 | 8.91 µM (active) | 
71 | Cc1ccn2c(=O)c(NC(=O)c3cccc4ccccc34)c(C)nc2c1 | inactive | 
72 | Cc1ccc(OCc2n[nH]c(=S)n2-c2ccc(C)cc2)cc1 | inactive | 

Row | SMILES | Potency | activity, negative = inhibition
73 | CCOc1ccc(CN2CCN(Cc3ccon3)CC2CCO)cc1 (stereo not given) | inactive | 
74 | COc1cccc(C(=O)Nc2ccc3oc(-c4ccc5ccccc5c4)nc3c2)c1 | inactive | 
75 | CC(C)(C)OC(=O)N1CCC(c2c(C(=O)N3CCN(c4cccc(Cl)c4)CC3)cnn2-c2cccc(Cl)c2)CC1 | inactive | 
76 | CS(=O)(=O)c1ccc2nc(NC(=O)c3ccc(N4CCCC4=O)cc3)sc2c1 |  | 7.63% [at 102 µM] (inactive)
77 | O=C(CCNC(=O)c1ccc([N+](=O)[O-])cc1)NC1CCCCC1 | inactive | 
78 | COc1cccc(/C=C2\SC(=N)N(c3ccc(F)cc3)C2=O)c1 | inactive | 
79 | CCOc1ccccc1C(=O)Nc1ccc2c(c1)N(C)C(=O)c1ccccc1S2 | inactive | 
80 | Clc1ccc(-n2nnnc2CN2CCCCC2)cc1Cl | inactive | 
81 | O=C(CN1CCCCC1)Nc1ccccc1C(=O)NC1CC1 |  | -7.68% [at 102 µM] (inactive)
82 | CCCCNC(=O)CSc1nc2cc3c(cc2c(=O)n1CCCCCC(=O)NCc1ccc2c(c1)OCO2)OCO3 | inactive | 
83 | Cc1nc2ccccc2c(=O)n1Cc1ccc([N+](=O)[O-])cc1 | inactive | 
84 | CCOC(=O)N1CCN(CC(=O)Nc2ccc(F)cc2)CC1 | inactive | 
85 | CCOc1ccc(-c2nonc2NC(=O)c2oc3ccc(CC)cc3c2C)cc1 | inactive | 
86 | Cc1cccc(Nc2cc(C)nc(-n3nc(C)cc3C)n2)c1 | inactive | 
87 | CN(C)/C=C1/C(=O)Nc2ccccc21 |  | -2.73% [at 12.7 µM] (inactive)
88 | COc1ccc(N2CCN(C(=O)c3cccs3)CC2)cc1 | 50.1 µM (active) | 
89 | CC(C(=O)Nc1ccc(O)c(C(=O)O)c1)N1C(=O)/C(=C/c2cccs2)SC1=S (stereo not given) | 35.5 µM (active) | 
90 | CCOc1ccc(C(=O)Nc2cc(Cl)ccc2-n2cncn2)cc1OC | 15.8 µM (active) | 
91 | COc1ccc(OC)c(S(=O)(=O)N2CCCC(C(=O)N3CCC(C(N)=O)CC3)C2)c1 (stereo not given) | inactive | 
92 | COc1ccc(COC(=O)c2ccc(Cl)c(S(=O)(=O)N3CCOCC3)c2)cc1F | inactive | 
93 | CSC1=N/C(=C\C=C\c2cccs2)C(=O)S1 | 7.94 µM (active) | 
94 | Cc1cc(-c2n[nH]c(=S)n2/N=C/C(Br)=C/c2ccccc2)n[nH]1 | 6.31 µM (active) | 
95 | COc1cc(OC)cc(C(=O)Nc2ccc3nc(Nc4cccc(C(F)(F)F)c4)cc(C)c3c2)c1 | inactive | 
